Results from PubChem BioAssay AID504832 (National Center for Advancing Translational Sciences (NCATS), 2011).
Screen size: about 310,000 compounds; about 18,000 (5.8%) were called active. Roughly 22% stayed inconclusive and do not appear here. Shown is part of a subset that was picked to be rich in actives. A number with no mark means an inactive call. The call rests on the fitted dose curve; in most records, active means well fitted inhibition curve with a large enough effect; inconclusive means small, poorly fitted or top-dose-only effect, or another doubt; inactive means no such curve, though single readings can be large or run the other way.

Assay: Primary qHTS for delayed death inhibitors of the malarial parasite plastid, 48 hour incubation
Conditions: P. falciparum luciferase growth in erythrocytes; series mostly up to 28.7 µM; activity change, negative = inhibition: at the top concentration
Procedure, shortened: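 First compound was added to culture medium, then infected red cells at 0.1% parasitemia and 2% hematocrit (final). After incubation at 37 C under 5% CO2, luciferase detection reagent was dispensed and light output recorded.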
On the % scale 0 is the no-effect control and ±100 the full control effect; potency means the concentration at half of the fitted maximal effect.

Structure (SMILES)	activity change, negative = inhibition	Potency
Cc1cc(=O)[nH]c(Nc2cccc(Br)c2)n1	24.1%	–
O=C(COc1coc(CN2CCN(c3ccccc3)CC2)cc1=O)N1CCc2ccccc21	-2.8%	–
CCC(C)c1ccccc1N1CC(C(=O)N2CCN(S(=O)(=O)c3ccc(F)cc3)CC2)CC1=O (stereo not given)	–	10.4 µM (active)
COC(=O)CNC(=O)c1cc(-c2ccncc2)nc2ccccc12	-41%	–
CCC(=O)NC(=S)Nc1ccc(NC(=O)c2ccco2)c(Cl)c1	10.8%	–
CC(C)(C)C(=O)Nc1ccc(-c2cn3cccnc3n2)cc1	64.1%	–
CC(NC(=O)CSc1nc2c(cc1C#N)CN(C)CC2)c1ccccc1 (stereo not given)	–	10.4 µM (active)
CSc1ccccc1NC(=O)c1ccc2c(c1)CCN2S(C)(=O)=O	41.5%	–
CCCCN(CC)C(=O)c1ccc2c(c1)OCO2	-5.43%	–
Cc1ccc(N(CC(=O)NCC2CCCO2)C(=O)CNS(=O)(=O)c2ccc(Cl)cc2)cc1 (stereo not given)	6.36%	–
Cc1ccc(NC(=O)C2CCCN(S(=O)(=O)c3c(C)noc3C)C2)c(C)c1 (stereo not given)	-11.5%	–
Cc1ccc(N(C(=O)CNC(=O)c2ccco2)C(C(=O)NC2CCCC2)c2ccncc2)cc1 (stereo not given)	33.6%	–
CN1CCN(C(=O)CCc2ncc(C(F)(F)F)cc2Cl)CC1	-0.581%	–
COc1ccc(CCNC(=S)N2CCN(S(=O)(=O)c3ccc(F)cc3)CC2)cc1	–	2.62 µM (active)
CCCCn1c(N)c(N(CC(C)C)C(=O)CN(C)S(=O)(=O)c2ccc(F)cc2)c(=O)[nH]c1=O	-18.4%	–
CCN(C(=O)CSc1nnnn1-c1ccccc1OC)C1CCS(=O)(=O)C1 (stereo not given)	-20.5%	–
O=[N+]([O-])c1ccccc1S(=O)(=O)Nc1cccc2cccnc12	–	2.33 µM (active)
CC(C)(C)Nc1nc(-c2ccccn2)nc2ccccc12	–	2.94 µM (active)
Cc1nn(CC(=O)NC2CCCCC2)c(=O)c2cccn12	29.8%	–
CC1(C)O[C@@H]2[C@H](O1)[C@@H](CO)O[C@H]2n1c(N2CCCCC2)nc2c(N)ncnc21	-1.31%	–
CC(=O)c1ccc(NC(=O)CCNS(=O)(=O)c2cc(Br)cnc2N)cc1	5.08%	–
Cn1c(SCC(=O)NC2CCCCC2)nnc1-c1ccc(N)cc1	59.1%	–

Structure (SMILES)	activity change, negative = inhibition	Potency
COc1ccccc1C(=O)NCc1nnc(SC(C)C(=O)Nc2nccs2)n1C (stereo not given)	1.13%	–
O=c1c2ccccc2nc(/C=C/c2ccc(F)cc2)n1-c1ccccc1O	–	13.1 µM (active)
CN1CCN(c2ccc(NC(=O)c3ccccc3)cc2)CC1	-20.4% [at 0.00184 µM]	–
CCOc1cc(/C=C/C(=O)OCC(=O)NCCN2C(=O)CSC2=O)ccc1OCC(C)C	–	14.7 µM (active)
CC1(C)CC(=O)c2ccc(O)cc2O1	-6.62%	–
COc1ccc(C(=O)NC2CC2)cc1OC1CCN(Cc2cnn(C)c2)CC1	3.24%	–
COc1cccc(N(C(=O)CNC(=O)c2ccco2)C(C(=O)NC2CCCCC2)c2cccnc2)c1 (stereo not given)	-15.6%	–
Cc1cccc(NC(=O)NC2(C)CCS(=O)(=O)C2)c1 (stereo not given)	3.57%	–
CCOC(=O)Cc1csc(SCC(=O)Nc2ccc(C)cc2F)n1	1.53%	–
COc1ccc(S(=O)(=O)N(C)CC(=O)NCCCN2CCOCC2)cc1Cl	21.6%	–
O=C1c2cccc3cccc(c23)C(=O)N1CCCCCc1n[nH]c(=S)o1	-2.6%	–
CCCCCCn1c(SCC(=O)c2ccccc2)nc2c1c(=O)[nH]c(=O)n2C	0.0882%	–
CC(=O)Nc1ccc(NC(=O)CSC2=NS(=O)(=O)c3ccccc3N2)cc1	1.84%	–
COc1ccc(CN(C)C(=O)Cc2c[nH]c3ccccc23)c(OC)c1OC	13.9% [at 0.00184 µM]	–
CCOC(=O)c1cnc(-n2nc(C)cc2C)nc1NNc1cc(C)nc(-c2ccccc2)n1	–	3.29 µM (active)
CCOC(=O)C1CCN(S(=O)(=O)c2c(C)noc2C)CC1	24.2%	–
CC1CC(C)CN(CCCNC(=O)Cn2ncc3c([nH]c4ccccc43)c2=O)C1 (stereo not given)	6.15%	–
COc1ccc(S(=O)(=O)N(CC(=O)N/N=C/c2ccc(C(=O)O)cc2)Cc2ccccc2)cc1OC	-7.28%	–
O=C(c1c(F)cccc1Cl)N1CCN(c2ccccn2)CC1	8.9%	–
CCOCCCNC(=O)c1cc2c(=O)n3ccccc3nc2s1	68.5%	–
CCCc1c(C(=O)O)cnn1-c1ccc(Cl)cc1	-4.75%	–
COc1ccc(-n2ncc3c(SCC(=O)NNC(C)=O)ncnc32)cc1	50.2%	–

Structure (SMILES)	activity change, negative = inhibition	Potency
O=C(CN1CCN(c2cccc(Cl)c2)CC1)Nc1ccc(S(=O)(=O)N2CCOCC2)cc1	–	10.4 µM (active)
CCN(CC(=O)Nc1ccc(S(=O)(=O)N2CCCC2)cc1)CC(=O)Nc1cccc(OC)c1	-15.8%	–
O=C(COC(=O)/C=C/c1cccs1)NC1CCCCC1	5.56%	–
COc1ccc(Oc2cn[nH]c2-c2ccc(OC)cc2O)cc1	–	6.57 µM (active)
Cc1ccc(S(=O)(=O)NCCC(=O)Nc2cccc(S(N)(=O)=O)c2)cc1C	-0.472%	–
CCOc1ccc(N2CC(C(=O)NCc3ccccn3)CC2=O)cc1 (stereo not given)	-0.962%	–
O=C(Cn1nc(C(=O)O)c2ccccc2c1=O)Nc1ccc(F)cc1	29%	–
CCCCNC(=O)c1c[nH]c2ccc(S(=O)(=O)Nc3ccc(OCC)cc3)cc2c1=O	-11.5%	–
COc1ccc(C2=NOC(Cn3nc(C(=O)NCc4ccc5c(c4)OCO5)cc3-c3ccccc3)C2)cc1 (stereo not given)	–	9.28 µM (active)
CNc1nc(-c2ccccc2)cc(-c2ccccc2)n1	-5.46%	–
O=C(NCCN1CCOCC1)/C(=C/c1ccc(F)cc1)NC(=O)c1ccccc1	15.1%	–
CSc1ccccc1NC(=O)c1cnc2sc(C)cn2c1=O	74.1%	–
Cc1ccccc1C(=O)Nc1ccccc1NC(=O)c1ccccc1C	1.11% [at 0.00184 µM]	–
CCOc1ccccc1NS(=O)(=O)c1cc2c3c(c1)C(C)C(=O)N3CCC2 (stereo not given)	-22.7%	–
CN(Cc1ccccc1)C(=O)c1ccc(COc2ccccc2)cc1	21%	–
O=C(c1cccc(C(=O)N2CCN(c3ccc(F)cc3)CC2)c1)N1CCN(c2ccc(F)cc2)CC1	–	13.1 µM (active)
Cc1cc(-c2ccc(C)c(S(=O)(=O)Nc3ccc(S(N)(=O)=O)cc3)c2)on1	24.5%	–
COc1ccc(-n2cc(CNC3CCOCC3)c(-c3cccc(F)c3)n2)cc1	–	11.7 µM (active)
COc1ccc(-c2nn(-c3ccccc3)cc2C(=O)Nc2nccs2)cc1OC	–	13.1 µM (active)
Cc1ccc(S(=O)(=O)NCC(=O)N(CC(=O)NCC2CCCO2)c2cccc(F)c2)cc1 (stereo not given)	1.59%	–
COc1ccc(NC(=O)CN(C)C(=O)c2ccc(COc3ccccc3)o2)cc1	3.34%	–
